# Compound activity (PubChem)
# Only some compounds are listed: those with a hit (about 1.9% of all), similar ones and a draw of the others.
# LNCaP diff act – LNCaP prostate cell differentiation activation; side scatter shift, % at 10 µM; flow cytometry side scatter, 4 d; actives 0.56% (n = 24,000);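 active = side scatter shift above 30%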;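 note: androgen-responsive LNCaP prostate cancer cells in charcoal-stripped serum medium; percent of cells past a gate set so DMSO wells show 10% shift; higher shift means more granular cells and more differentiation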
# FPR binder – ligands of human FPR, also counter-screen for FPRL1 ligands; actives 0.74% (n = 24,000); inhibition, % (test concentration not listed); P21462; FPR-expressing cells, fluorescent ligand binding, flow cytometry;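 note: 0% = buffer wells and 100% = receptor blocker peptide wells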
# FPRL1 binder – human FPRL1 ligand, with FPR counter-screen; AID 441; actives 0.3% (n = 24,000); inhibition, % (no concentration beside the values); FPRL1-expressing cells, fluorescent ligand binding inhibition, flow cytometry;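 note: 0% = buffer alone and 100% = receptor blocker peptide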
# Target sequence (P25090 whole entry, looked up): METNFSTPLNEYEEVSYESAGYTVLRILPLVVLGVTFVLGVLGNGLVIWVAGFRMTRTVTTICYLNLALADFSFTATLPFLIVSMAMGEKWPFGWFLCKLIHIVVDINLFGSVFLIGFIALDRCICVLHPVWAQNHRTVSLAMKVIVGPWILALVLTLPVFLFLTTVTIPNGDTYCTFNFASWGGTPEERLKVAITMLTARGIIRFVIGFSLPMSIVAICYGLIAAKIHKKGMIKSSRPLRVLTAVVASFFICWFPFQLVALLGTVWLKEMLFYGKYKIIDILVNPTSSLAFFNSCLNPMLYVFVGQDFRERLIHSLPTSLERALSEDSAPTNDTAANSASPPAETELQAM
# S aureus QS inh – inhibitors of bacterial quorum sensing in S. aureus. S. aureus RN6390 RNAIII-GFP reporter, AIP-induced, flow cytometry 3 h. inhibition, % at 2 µM. actives 0.3% (n = 24,000). AID 527;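 active = share of bacteria positive for the green fluorescent reporter and its mean brightness both inhibited by 50% or more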;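 note: 0% = AIP-stimulated control and 100% = unstimulated bacteria without AIP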
# Numbers without * were called inactive; x = no result given. Cut-off read from the data, not from the text of the source, unless noted: active = inhibition above about 30%; inconclusive = no clear call, values can overlap the other calls; inactive = below that.
SMILES,LNCaP diff act,FPR binder,FPRL1 binder,S aureus QS inh
COc1ccc(-c2cc(C(F)(F)F)nc(N3CCN(C)CC3)n2)cc1,43*,2,9,3
CC(C)N1C(=O)CCC1C(=O)NCc1ccccc1Cl (stereo not given),1,-14,1,-6
COc1cccc(CNC(=O)Cn2cc3c(n2)CCCC3)c1,1,40*,30,9
CCOC(=O)c1cnn(-c2cc(C)c3cc(C)cc(C)c3n2)c1N,32*,-2,7,-4
CCN1CCN(c2cc(C)c3cc(NC(=O)c4ccc(Br)o4)ccc3n2)CC1,53*,-5,-12,-4
CN(C)c1nc(N(C)C)nc(N(C)C)n1,8,52*,0,-2
Cc1ccc2c(c1)NC(=O)C(CC(=O)NCCCN1CCN(c3cc(Cl)ccc3C)CC1)O2 (stereo not given),44*,-5,-3,0
CCc1ccc(-c2nc(CN3CCC(C(=O)NCCN(CC)c4ccccc4)CC3)c(C)o2)cc1,32*,0,15,10
Cc1cccc(N2C(=N)SCC2=O)c1C,x,x,x,0
C=CCn1c(SCCCC)nc(O)cc1=O,1,56*,-6,2
CC(=O)Nc1sc2c(c1C#N)CCCCC2,9,-7,-2,-2
O=C(NCc1ccco1)C1CCCN(S(=O)(=O)c2cccc3cccnc23)C1 (stereo not given),13,1,-1,-2
CC(C)(O)c1cn(-c2nonc2N)nn1,x,-2,2,-4
CCN1CCCC1CNC(=O)c1nn(-c2ccc(C)cc2)c(=O)c2c1c1ccccc1n2C (stereo not given),32*,-14,-10,-1
CCN(CC)CC(=O)Nc1ccc(-c2nc3cc(NC(=O)CN(CC)CC)ccc3o2)cc1,42*,-1,2,0
Cc1ccccc1-c1nc(CN2CCC(C(=O)NC3CCN(Cc4ccccc4)CC3)CC2)c(C)o1,48*,-2,-2,-1
c1ccc(N2CCN(c3nnc(Cc4cccnc4)c4ccccc34)CC2)nc1,30*,1,-2,2
COc1ccc(/C(O)=C2\C(=O)C(=O)N(Cc3ccco3)C2c2cc(OC)ccc2OC)cc1 (stereo not given),x,-11,-4,x
COc1ccc(OC)c(C(=O)c2nc3c(n2O)CCCCC3)c1,10,54*,52*,0
COc1ccc(-c2cc(C(F)(F)F)nc(N3CCN(c4ccccc4)CC3)n2)cc1OC,7,68*,16,0
CN1CCCN(C(=O)c2cc(=O)[nH]c3ccccc23)c2nc3ccccc3nc21,4,-2,-8,0
N[C@@H](Cc1ccc(O)c(I)c1)C(=O)O,3,51*,-3,-3
CCN1CCN(c2cc(C)c3cc(NC(=O)c4ccncc4)ccc3n2)CC1,11,13,16,-5
Cc1oc(-c2ccc(Cl)cc2)nc1CN1CCC(C(=O)N2CCN(c3ccccn3)CC2)CC1,43*,-1,-2,0
CCCCCNC(=O)c1ccc2c(=O)[nH]c3c(C(=O)NCC4CCCO4)sc(=S)n3c2c1 (stereo not given),1,40*,5,2
SMILES,LNCaP diff act,FPR binder,FPRL1 binder,S aureus QS inh
Cc1cccc(N2C(=O)CC(N(C(=O)c3ccco3)c3cccc(C)c3)C2=O)c1 (stereo not given),11,-8,-7,2
COc1ccc(C2C(C(=O)NCCN3CCOCC3)c3ccccc3C(=O)N2C2CCCCC2)cc1 (stereo not given),7,-1,1,-2
COC(=O)NCCOC(=O)N(O)c1ccc(Br)cc1,4,0,9,1
CCn1c(SCC(=O)N2CCOCC2)nc(O)cc1=O,3,11,5,4
COc1ccc(CCN2CCC(Nc3nc4ccccc4n3Cc3ccc(F)cc3)CC2)cc1,66*,-8,0,4
Cn1cccc1Cc1nnc(SCC(=O)Nc2nccs2)n1CCc1ccccc1,10,10,6,1
COc1ccccc1N1CCN(c2nc3ccccc3nc2C(C#N)C(=O)OC(C)C)CC1 (stereo not given),30*,0,10,-8
CC(C)(C)/C(O)=C(/C#N)c1nc2ccccc2[nH]1,3,3,-9,-4
COc1ccccc1-n1c(C)nnc1SCC(N)=O,8,0,3,-2
CCOC(=O)c1sc2ncnc(N3CCN(c4ccc(OC)cc4)CC3)c2c1C,35*,-6,1,8
CCN(CC)CCCNc1oc(-c2cccc(Cl)c2)nc1C#N,32*,4,-1,-2
CCOC(=O)Cc1c(C)nc2c(-c3ccc(Cl)cc3)c[nH]n2c1=O,x,-4,-9,x
COCCNC(=O)CC(NS(=O)(=O)c1ccc(NC(C)=O)cc1)C(C)C (stereo not given),31*,0,-1,0
COc1ccc(C2/C(=C(/O)c3ccccc3)C(=O)C(=O)N2CC(C)O)c(OC)c1 (stereo not given),13,42*,7,6
CC(C)(C)NC(=O)C1CCCN(S(=O)(=O)c2cccc3cccnc23)C1 (stereo not given),3,35*,27,-4
CCn1c(Cc2ccc(OC)cc2)nnc1SCC(=O)Nc1cccc(C(=O)OC)c1,12,2,-1,12
Cn1c(C(=O)NCCCN2CCN(c3ccccc3F)CC2)cc2c(=O)n(C)c3ccccc3c21,70*,-2,-8,-2
COc1ccc(OC)c(NC(=O)C2CCCCC2C(=O)O)c1 (stereo not given),x,-6,0,x
CCOc1ccccc1NC(=O)CCN1CCN(S(=O)(=O)c2ccc(Br)cc2)CC1,6,7,-2,-1
CN(C)CCCOC(=O)CCc1ccccc1,9,-4,1,0
COC(=O)C1=[N+]([O-])OC(C(=O)OC)C1c1c[nH]c2ccccc12 (stereo not given),8,35*,77*,8
CCN1CCCC1CNC(=O)c1cc2c(-c3cccc(OC)c3)nn(C)c2s1 (stereo not given),23,2,1,1
CCCCN(CC)CCCNC(=O)c1cc2c(=O)n(C)c3ccccc3c2n1C,23,1,3,-1
Cc1cc(C)nc(N2CCC(C(=O)NCc3cccc(C(F)(F)F)c3)CC2)n1,16,4,-6,0
O=C(O)CC1NC(=O)N(c2ccccc2)C1=O (stereo not given),2,4,7,-1
SMILES,LNCaP diff act,FPR binder,FPRL1 binder,S aureus QS inh
CCN(CCNC(=O)C1CCN(Cc2nc(-c3cccc(Cl)c3)oc2C)CC1)c1ccccc1,24,10,14,4
Cc1nn(-c2ccccc2)c2sc(-c3n[nH]c(=S)o3)cc12,4,-2,-7,60*
O=C(NCc1ccco1)c1cc2sccc2n1Cc1ccccc1,17,-5,6,-2
O=C(NCc1ccco1)c1sc(=S)n2c1[nH]c(=O)c1ccccc12,3,8,0,5
Nc1ccc2[nH]ncc2c1,2,0,-3,-3
COc1ccc(-c2nc(-c3ccc(NC(=O)c4ccc(Br)o4)cc3)no2)cc1OC,17,43*,50*,-6
